Our source for the outcome and AC50 values is PubChem BioAssay (EPA / NIEHS).

Activity calls are given as the source filed them. How the source made its calls: active means hit-call score of the fitted dose curve at least 0.9, where 1 is the maximum; inactive means score below 0.9.

Test [1] can be described thus: ATG_M_32_CIS: Attagene CIS-FACTORIAL HepG2 Assay for M32 Transcription Factor (Internal Marker) (AID 2282949).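 Further: background control marker of the multiplexed CIS panel rather than a real target.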 To be noted: HepG2 Attagene cis-factorial M32 reporter, mRNA; actives raise or lower the signal. In outline: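 Following 24 h chemical exposure of HepG2 cells transiently expressing cis-promoter reporter constructs, reporter transcript levels were determined by RT-PCR with fluorescent labelling and capillary electrophoresis, then fitted bidirectionally against DMSO.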

The nature of test [2]: ATG_M_06_CIS: Attagene CIS-FACTORIAL HepG2 Assay for M06 Transcription Factor (Internal Marker) (AID 2282950). To be noted: HepG2 Attagene CIS-FACTORIAL M06 internal marker reporter; actives raise or lower the signal. In outline:
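Cells (HepG2, transiently carrying cis-driven reporter units) receive chemical for 24 h before RNA isolation. Reporter cDNA is PCR-amplified, FAM-labelled by primer extension, HpaI-digested and sized on a capillary analyser.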

In test [3] the target is Hypoxia-inducible factor 1-alpha (Homo sapiens) (UniProt Q16665). As to the kind of experiment: ATG_HIF1a_CIS: Attagene CIS-FACTORIAL HepG2 Assay for human Hypoxia Inducible Factor 1 (HIF1A) (AID 2282951). To be noted: HepG2 Attagene cis-factorial HIF1a reporter transcription; actives raise or lower the signal. In outline:
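Fluorescence intensity of capillary-separated, 6-FAM-labelled reporter amplicons gives mRNA induction in HepG2 cells carrying transfected cis-promoter reporter units; cells exposed 24 h, responses fitted up or down from DMSO.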

The target in test [4] is Hepatocyte nuclear factor 6 (Homo sapiens) (UniProt Q9UBC0). Kind of test: ATG_HNF6_CIS: Attagene CIS-FACTORIAL HepG2 Assay for human Hepatocyte Nuclear Factor 6 (HNF6) (AID 2282952). The following applies: HepG2 Attagene cis-factorial HNF6 reporter transcription; actives raise or lower the signal. The gist of the method:
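HepG2 cells transiently transfected with cis-element-driven multiple reporter transcription units, dosed 24 h; reporter mRNA quantified by RT-PCR, FAM primer extension, HpaI digestion and capillary electrophoresis; bidirectional fit versus DMSO baseline.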

For test [5], the target named is Heat shock factor protein 1 (Homo sapiens) (UniProt Q00613). Kind of test: ATG_HSE_CIS: Attagene CIS-FACTORIAL HepG2 Assay for human Heat Shock Transcription Factor 1 (HSE) (AID 2282953). To be noted: HepG2 HSE cis-reporter, Attagene RNA transcription; actives raise or lower the signal. The gist of the method:
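Liver-derived HepG2 cells carry transiently introduced multiple reporter units governed by cis promoters. Reporter RNA measured 24 h post-dose through reverse transcription, PCR amplification, fluorescent labelling and capillary electrophoresis, normalised to DMSO.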

The nature of test [6]: ATG_MRE_CIS: Attagene CIS-FACTORIAL HepG2 Assay for human Metal Responsive Element (MRE) (AID 2282954). The following applies: HepG2 MRE cis-reporter transcription, Attagene multiplex; actives raise or lower the signal. In outline:
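HepG2 cells transiently transfected with multiple cis-element reporter units measure endogenous MTF1-driven transcription. After 24 h compound exposure, reporter mRNA is quantified by RT-PCR with 6-FAM labelling, HpaI digestion and capillary electrophoresis; bidirectional fits versus DMSO.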

Test [7] in a line: ATG_PBREM_CIS: Attagene CIS-FACTORIAL HepG2 Assay for human Phenobarbital-responsive Enhancer Module (PBREM) (AID 2282955). To be noted: HepG2 PBREM cis-reporter, Attagene multiplexed transcription; actives raise or lower the signal. The gist of the method:
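Cells were transfected with cis-element reporter units and treated for 24 h, after which RNA was extracted and reporter transcripts measured by RT-PCR and capillary electrophoresis.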

In test [8] the target is Paired box protein Pax-6 (Homo sapiens) (UniProt P26367). Kind of test: ATG_Pax6_CIS: Attagene CIS-FACTORIAL HepG2 Assay for human Paired Box 6 (PAX6) (AID 2282956). To be noted: HepG2 CIS-FACTORIAL PAX6 reporter transcription, RNA readout; actives raise or lower the signal. In outline:
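Multiplexed cis-reporter HepG2 system; 24 h treatment; reporter mRNA read by RT-PCR/CE fluorescence; bidirectional fit vs DMSO.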

The nature of test [9]: ATG_PXRE_CIS: Attagene CIS-FACTORIAL HepG2 Assay for human Pregnane X Receptor Element (PXRE) (AID 2282957). To be noted: HepG2 Attagene CIS-FACTORIAL PXRE reporter, mRNA; actives raise or lower the signal. In outline:
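HepG2 cells transiently transfected with cis-regulated multiple reporter transcription units; endogenous factor activity measured as reporter mRNA 24 h after dosing. RT-PCR, fluorescent primer extension, HpaI digestion, capillary electrophoresis; bidirectional fit versus DMSO baseline.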

The nature of test [10]: ATG_PPRE_CIS: Attagene CIS-FACTORIAL HepG2 Assay for human Peroxisome Proliferator-activated Response Element (PPRE) (AID 2282958). To be noted: HepG2 PPRE cis-element reporter, Attagene transcription factor profiling; actives raise or lower the signal. In outline:
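In this cell-based multiplex, a PPRE cis element drives a reporter sequence in transiently transfected HepG2 cells. Following 24 h treatment, labeled cDNA amplicons are sized and quantified by capillary electrophoresis, with DMSO defining baseline.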

Test [11] can be described thus: ATG_RORE_CIS: Attagene CIS-FACTORIAL HepG2 Assay for human RAR-related Orphan Receptor Element (RORE) (AID 2282959). To be noted: HepG2 Attagene cis-factorial RORE reporter, mRNA; actives raise or lower the signal. In outline:
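Endogenous factor activity at a cis response element is read as reporter transcript levels in HepG2 cells, 24 h post-dose. Transcripts are quantified by RT-PCR with capillary electrophoresis, and data fitted in both directions against DMSO.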

Test [12] is described as follows: ATG_Sox_CIS: Attagene CIS-FACTORIAL HepG2 Assay for human SRY-box transcription factor (SOX) (AID 2282960). The following applies: HepG2 Attagene cis-factorial SOX reporter, mRNA; actives raise or lower the signal. The gist of the method: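 Measures mRNA induction of a SOX1-associated reporter in HepG2 after 24 h dosing. Fluorescently labelled RT-PCR fragments are separated by capillary electrophoresis, and gain or loss relative to DMSO control is fitted.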

Test [13] deals with Transcription factor Sp1 (Homo sapiens) (UniProt P08047). Kind of test: ATG_Sp1_CIS: Attagene CIS-FACTORIAL HepG2 Assay for human Specificity Protein 1 (Sp1) (AID 2282961). To be noted: HepG2 Sp1 cis-reporter transcription, actives raise or lower the signal. The gist of the method: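 Cells: HepG2, transiently transfected with cis-regulated multiplexed reporters. Exposure: 24 h. Detection: reporter transcripts amplified, fluorescently labeled, restriction-digested and sized by capillary electrophoresis. Analysis: bidirectional fit relative to DMSO.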

Test [14] is described as follows: ATG_SREBP_CIS: Attagene CIS-FACTORIAL HepG2 Assay for human Sterol Regulatory Element Binding (SREBP) (AID 2282962). The following applies: HepG2 Attagene cis-factorial SREBP reporter, mRNA; actives raise or lower the signal. The gist of the method:
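mRNA induction of transfected cis-promoter reporters in HepG2 cells, 24 h post-dose. Detection: RT-PCR with 6-FAM-labelled products, HpaI digest, capillary electrophoresis. DMSO served as negative control and baseline.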

Test [15] deals with Signal transducer and activator of transcription 3 (Homo sapiens) (UniProt P40763). Kind of test: ATG_STAT3_CIS: Attagene CIS-FACTORIAL HepG2 Assay for human Signal Transducer and Activator of Transcription 3 (STAT3) (AID 2282963). The following applies: HepG2, Attagene cis-factorial STAT3 reporter transcription; actives raise or lower the signal. The gist of the method:
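HepG2 cells transiently transfected with cis-element-driven multiple reporter transcription units; after 24 h chemical exposure, reporter mRNA measured by RT-PCR, 6-FAM primer-extension labelling, HpaI digestion and capillary electrophoresis. Bidirectional fitting versus DMSO baseline.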

Test [16] can be described thus: ATG_TA_CIS: Attagene CIS-FACTORIAL HepG2 Assay for human TA Basal Promoter (AID 2282964). The following applies: HepG2 Attagene CIS-factorial TA basal promoter reporter; actives raise or lower the signal. The gist of the method: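 Background internal-marker endpoint from a 52-component HepG2 cis-reporter panel. Cells treated 24 h; reporter transcripts quantified via RT-PCR and CE fluorescence against DMSO baseline.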

A short description of test [17]: ATG_TCF_b_cat_CIS: Attagene CIS-FACTORIAL HepG2 Assay for human T-Cell-Factor with beta-catenin (TCF/b-cat) (AID 2282965). To be noted: HepG2 TCF/beta-catenin cis-reporter transcription, actives raise or lower the signal. In outline: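 HepG2 cells transiently transfected with multiple cis-promoter-regulated reporter transcription units, so endogenous transcription factor activity is measured. Reporter mRNA read 24 hours after dosing by RT-PCR, fluorescent labelling and capillary electrophoresis; bidirectional fitting against DMSO.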

Test [18] can be described thus: ATG_TAL_CIS: Attagene CIS-FACTORIAL HepG2 Assay for human TAL Basal Promoter (AID 2282966).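 Further: background control endpoint measuring basal TAL promoter reporter mRNA not a specific factor.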 To be noted: HepG2 Attagene cis-factorial TAL promoter reporter; actives raise or lower the signal. The gist of the method:
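HepG2 cells were transiently transfected with promoter-driven multiplexed reporter units and dosed for 24 h. Reporter mRNA was measured by RT-PCR with capillary electrophoresis fluorescence; bidirectional fits used DMSO as baseline, serving as a background control.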

A short description of test [19]: ATG_TGFb_CIS: Attagene CIS-FACTORIAL HepG2 Assay for human Transforming Growth Factor (TGF) (AID 2282967). To be noted: HepG2 Attagene CIS TGFb reporter, mRNA transcription; actives raise or lower the signal. The gist of the method:
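Liver HepG2 line, cis-factorial reporter panel, 24 h dosing. Quantitation: RT-PCR products labeled with 6-FAM, cut with HpaI, resolved by capillary electrophoresis; DMSO-referenced bidirectional analysis.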

The nature of test [20]: ATG_VDRE_CIS: Attagene CIS-FACTORIAL HepG2 Assay for human Vitamin D Receptor Element (VDRE) (AID 2282968). The following applies: HepG2 VDRE cis-reporter transcription, actives raise or lower the signal. The gist of the method: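 HepG2 cells transiently transfected with cis-element reporter units, dosed 24 h; reporter mRNA measured by RT-PCR, 6-FAM labeling, HpaI digestion and capillary electrophoresis. Activity fitted bidirectionally against DMSO baseline.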

Chain of Heat shock factor protein 1 (Homo sapiens) (Q00613 whole entry, looked up): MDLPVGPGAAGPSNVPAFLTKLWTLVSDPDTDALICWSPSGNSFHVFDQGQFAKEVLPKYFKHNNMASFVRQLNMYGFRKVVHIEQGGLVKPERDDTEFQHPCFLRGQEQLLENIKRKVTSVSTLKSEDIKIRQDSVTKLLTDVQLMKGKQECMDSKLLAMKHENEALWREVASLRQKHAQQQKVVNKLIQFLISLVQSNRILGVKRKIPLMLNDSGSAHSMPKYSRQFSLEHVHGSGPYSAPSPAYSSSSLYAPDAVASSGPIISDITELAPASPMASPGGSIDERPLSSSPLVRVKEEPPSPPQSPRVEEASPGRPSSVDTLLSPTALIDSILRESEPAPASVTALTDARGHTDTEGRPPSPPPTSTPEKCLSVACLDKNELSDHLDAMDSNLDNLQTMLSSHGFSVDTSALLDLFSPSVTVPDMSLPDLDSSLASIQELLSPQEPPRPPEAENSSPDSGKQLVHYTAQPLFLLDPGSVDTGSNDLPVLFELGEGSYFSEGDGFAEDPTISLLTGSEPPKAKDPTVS
Chain of Transcription factor Sp1 (Homo sapiens) (P08047 whole entry, looked up): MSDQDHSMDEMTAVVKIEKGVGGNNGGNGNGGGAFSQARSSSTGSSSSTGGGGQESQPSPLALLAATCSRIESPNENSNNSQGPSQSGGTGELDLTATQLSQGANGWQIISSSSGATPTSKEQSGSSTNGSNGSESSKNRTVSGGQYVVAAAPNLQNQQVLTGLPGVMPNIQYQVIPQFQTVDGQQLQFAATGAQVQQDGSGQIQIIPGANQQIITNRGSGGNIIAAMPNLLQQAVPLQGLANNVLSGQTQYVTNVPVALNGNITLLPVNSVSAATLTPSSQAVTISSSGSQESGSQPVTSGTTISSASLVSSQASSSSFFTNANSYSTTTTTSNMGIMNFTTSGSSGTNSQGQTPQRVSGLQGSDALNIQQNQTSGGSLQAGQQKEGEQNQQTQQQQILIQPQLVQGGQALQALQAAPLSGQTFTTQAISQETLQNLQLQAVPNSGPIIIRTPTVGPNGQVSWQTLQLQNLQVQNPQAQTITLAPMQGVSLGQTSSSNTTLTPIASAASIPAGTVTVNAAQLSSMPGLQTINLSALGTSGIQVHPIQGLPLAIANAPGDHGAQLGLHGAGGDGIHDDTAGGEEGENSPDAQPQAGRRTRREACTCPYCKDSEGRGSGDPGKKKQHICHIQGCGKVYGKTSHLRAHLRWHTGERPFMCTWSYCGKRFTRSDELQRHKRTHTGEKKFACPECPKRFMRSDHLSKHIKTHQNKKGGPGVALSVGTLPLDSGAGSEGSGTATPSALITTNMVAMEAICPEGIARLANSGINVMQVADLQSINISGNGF
Chain of Hepatocyte nuclear factor 6 (Homo sapiens) (Q9UBC0 whole entry, looked up): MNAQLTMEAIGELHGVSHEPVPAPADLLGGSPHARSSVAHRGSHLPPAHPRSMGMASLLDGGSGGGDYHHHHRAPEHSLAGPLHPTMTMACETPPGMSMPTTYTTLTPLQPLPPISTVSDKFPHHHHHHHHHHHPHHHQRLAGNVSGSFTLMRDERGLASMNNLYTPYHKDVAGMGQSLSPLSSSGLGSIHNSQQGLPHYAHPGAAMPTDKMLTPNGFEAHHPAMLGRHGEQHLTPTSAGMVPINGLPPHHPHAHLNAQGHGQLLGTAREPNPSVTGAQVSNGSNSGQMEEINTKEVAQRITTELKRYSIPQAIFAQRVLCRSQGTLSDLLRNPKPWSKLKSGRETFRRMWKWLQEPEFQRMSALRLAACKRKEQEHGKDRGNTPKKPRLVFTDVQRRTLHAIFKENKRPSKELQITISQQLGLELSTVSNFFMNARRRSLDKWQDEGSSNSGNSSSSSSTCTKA
Chain of Hypoxia-inducible factor 1-alpha (Homo sapiens) (Q16665 whole entry, looked up): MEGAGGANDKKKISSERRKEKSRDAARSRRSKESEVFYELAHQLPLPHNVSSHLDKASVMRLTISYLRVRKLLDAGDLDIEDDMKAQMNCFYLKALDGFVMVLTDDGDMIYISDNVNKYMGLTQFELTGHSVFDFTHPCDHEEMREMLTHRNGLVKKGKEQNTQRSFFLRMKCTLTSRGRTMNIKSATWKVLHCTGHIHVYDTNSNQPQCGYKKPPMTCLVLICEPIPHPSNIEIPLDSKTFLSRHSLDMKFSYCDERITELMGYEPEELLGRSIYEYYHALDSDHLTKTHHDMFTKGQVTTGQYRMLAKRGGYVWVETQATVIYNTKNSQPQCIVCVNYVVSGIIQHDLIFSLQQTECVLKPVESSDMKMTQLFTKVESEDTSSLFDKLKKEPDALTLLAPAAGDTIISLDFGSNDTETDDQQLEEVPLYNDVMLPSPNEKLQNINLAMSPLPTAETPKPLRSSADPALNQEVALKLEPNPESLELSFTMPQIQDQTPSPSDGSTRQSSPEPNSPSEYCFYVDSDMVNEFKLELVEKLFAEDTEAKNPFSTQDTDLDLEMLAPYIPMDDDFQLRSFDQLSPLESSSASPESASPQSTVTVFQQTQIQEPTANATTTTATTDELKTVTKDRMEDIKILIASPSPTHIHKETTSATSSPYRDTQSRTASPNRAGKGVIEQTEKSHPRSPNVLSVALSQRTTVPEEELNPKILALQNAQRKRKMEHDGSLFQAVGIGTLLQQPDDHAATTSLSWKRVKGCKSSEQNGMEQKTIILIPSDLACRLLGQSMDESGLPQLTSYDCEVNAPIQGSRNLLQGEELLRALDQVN
Chain of Signal transducer and activator of transcription 3 (Homo sapiens) (P40763 whole entry, looked up): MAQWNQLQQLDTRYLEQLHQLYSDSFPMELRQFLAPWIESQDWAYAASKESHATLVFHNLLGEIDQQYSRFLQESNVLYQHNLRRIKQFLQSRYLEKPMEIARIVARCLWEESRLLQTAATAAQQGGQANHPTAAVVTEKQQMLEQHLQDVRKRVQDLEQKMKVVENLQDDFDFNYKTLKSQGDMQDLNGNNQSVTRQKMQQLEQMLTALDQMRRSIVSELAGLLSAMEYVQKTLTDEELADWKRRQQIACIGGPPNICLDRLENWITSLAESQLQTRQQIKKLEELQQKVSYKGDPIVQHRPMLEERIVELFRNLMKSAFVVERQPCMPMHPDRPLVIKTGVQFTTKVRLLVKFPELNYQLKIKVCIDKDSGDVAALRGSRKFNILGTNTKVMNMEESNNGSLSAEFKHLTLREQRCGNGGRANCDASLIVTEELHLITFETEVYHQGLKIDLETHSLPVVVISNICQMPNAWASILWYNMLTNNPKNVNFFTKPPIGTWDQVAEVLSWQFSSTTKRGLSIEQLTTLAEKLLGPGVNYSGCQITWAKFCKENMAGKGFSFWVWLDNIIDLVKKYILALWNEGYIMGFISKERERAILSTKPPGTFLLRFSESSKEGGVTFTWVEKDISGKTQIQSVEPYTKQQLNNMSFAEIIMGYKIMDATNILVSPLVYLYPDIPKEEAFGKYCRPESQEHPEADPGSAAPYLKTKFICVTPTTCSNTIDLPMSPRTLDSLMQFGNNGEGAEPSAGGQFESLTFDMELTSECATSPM
Chain of Paired box protein Pax-6 (Homo sapiens) (P26367 whole entry, looked up): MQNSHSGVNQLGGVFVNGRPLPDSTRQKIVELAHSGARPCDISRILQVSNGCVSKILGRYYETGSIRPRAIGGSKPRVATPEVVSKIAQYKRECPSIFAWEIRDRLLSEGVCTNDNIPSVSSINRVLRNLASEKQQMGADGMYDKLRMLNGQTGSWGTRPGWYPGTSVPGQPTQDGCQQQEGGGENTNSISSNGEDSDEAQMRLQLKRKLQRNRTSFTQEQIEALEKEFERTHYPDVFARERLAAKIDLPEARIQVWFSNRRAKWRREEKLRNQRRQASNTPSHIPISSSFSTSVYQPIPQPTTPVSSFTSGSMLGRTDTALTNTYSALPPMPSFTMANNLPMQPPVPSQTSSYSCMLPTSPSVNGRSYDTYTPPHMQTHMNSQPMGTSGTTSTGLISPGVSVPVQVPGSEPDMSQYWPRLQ

For `CCOP(=S)(OCC)OP(=S)(OCC)OCC`, the result in test [1], in test [2], in test [4], in [5], in [6] and in [7] was inactive. For the same compound, the outcome in [8], in test [10], in [11], in [12], in test [13] and in [14] was inactive. In addition, the result in [15], in test [16], in test [17], in [18] and in test [19] was inactive. Also, the AC50 in test [3] was 49.2 µM (active); in test [9], 1.11 µM (active).

Regarding `CCOCn1c(-c2ccc(Cl)cc2)c(C#N)c(Br)c1C(F)(F)F`, the AC50 is 148 µM (active) in test [1]; 184 µM (active) in test [4]; 53.2 µM (active) in test [5]; 34.7 µM (active) in test [6]; 2.77 µM (active) in test [8]; 0.46 µM (active) in [9]. Also, the AC50 was 4.17 µM (active) in [10]; 3.54 µM (active) in test [11]; 30.4 µM (active) in test [12]; 30.6 µM (active) in test [13]; 49 µM (active) in test [14]; 142 µM (active) in test [15]. Besides, the AC50 is 7.11 µM (active) in test [17], 25.6 µM (active) in test [19] and 1.79 µM (active) in test [20]. Besides, the compound was classed as inactive in test [2], in test [3], in test [7], in test [16] and in test [18].

Regarding `O=[N+]([O-])c1cccc2ccccc12`, the result in test [1], in test [2], in [3], in test [4], in test [5] and in [6] was inactive. Further, the result in test [7], in test [8], in [10], in test [11], in [12] and in test [13] was inactive. The compound was called inactive in [15], in [16], in test [17] and in [18]. Also, in [9], the AC50 was 27.6 µM (active).

As to `Nc1ncn[nH]1`, the result in test [1], in test [2], in [3], in [4], in test [5] and in test [6] was inactive. The result in test [7], in test [8], in test [9], in test [10], in [11] and in [12] was inactive. The outcome in test [13], in test [14], in test [15], in test [16], in test [17] and in [18] was inactive.

In general, AC50 refers to the concentration at which the activity in the assay is half-maximal.
